# Shown are actives, neighbours in structure and some others; about 2.2% of the full set was active somewhere.
# GASC-1 inh: inhibitors of GASC-1 histone demethylase, primary screen, biochemical, fluorescence, DELFIA europium | Lysine-specific demethylase 4C (Homo sapiens), Q9H3R0 | GST-JMJD2C(1-420) H3K9me3 demethylation | inhibition, % at 2.35 µM | 0.069% of 330,000 active;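 active means more than half of a compound's replicate wells show inhibition beyond 50%, single wells judged on their own value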;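 further: signal counts dimethyl H3K9 product captured on neutravidin plate; 0% = median of DMSO wells and 100% = 0.3 times that DMSO median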
# MEX-5 binding: MEX-5 zinc finger RNA-binding disruptors – biochemical, C. elegans, fluorescence polarization, MLPCN library, primary screen; MEX-5/FITC-TCR2 RNA binding; active compounds read low; AID 1832, 2009; Zinc finger protein mex-5 (Caenorhabditis elegans), Q9XUB2; activity score (negative = inhibition of binding), % at 10 µM; 0.38% of 300,000 active;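 active means inhibition past about -25% in most replicates, and total fluorescence under double the plate's negative control median, limit read from the data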;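 further: 0% = DMSO and -100% = 5 µM competing unlabeled TCR2 RNA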
# VLA-4 inh: inhibition in human VLA-4 binding assay, primary screen, VLA-4 allosteric modulator project, MLPCN library, flow cytometry, VLA-4 expressing cells | inhibition, % (about 7 µM as worked out from the volumes in the protocol) | 0.2% of 330,000 active | ligand binding flow cytometry | Integrin alpha-4 (Homo sapiens), P13612; in the data active means inhibition above about 50%
# HTR2A ag: mouse Htr2a agonists via beta-arrestin recruitment, primary screen, cell-based, luminescence; CHO-K1 mHTR2A beta-arrestin complementation; percent of 30 µM serotonin response; activation, % at 7.6 µM; 0.66% of 360,000 active;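 active means activation above a run cutoff, the mean activation of all tested compounds plus 3 SD, cut at about 14% in these data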;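 further: 0% = plate median of compound wells and 100% = 30 µM serotonin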
# Target sequence (P35363 whole entry, looked up): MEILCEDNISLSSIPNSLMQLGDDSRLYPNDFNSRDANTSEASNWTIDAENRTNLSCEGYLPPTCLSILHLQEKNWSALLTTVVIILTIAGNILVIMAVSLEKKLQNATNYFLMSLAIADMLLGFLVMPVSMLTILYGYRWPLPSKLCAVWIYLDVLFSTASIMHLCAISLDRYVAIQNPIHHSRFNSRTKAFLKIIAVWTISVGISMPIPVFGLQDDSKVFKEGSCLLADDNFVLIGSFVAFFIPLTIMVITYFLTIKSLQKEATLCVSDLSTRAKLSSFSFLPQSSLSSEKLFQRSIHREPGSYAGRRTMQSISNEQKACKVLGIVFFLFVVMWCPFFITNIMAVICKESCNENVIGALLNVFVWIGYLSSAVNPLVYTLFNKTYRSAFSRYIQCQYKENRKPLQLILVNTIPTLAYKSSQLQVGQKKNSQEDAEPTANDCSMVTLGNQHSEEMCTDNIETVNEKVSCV
# V-ATPase pH: regulators of yeast V-ATPase proton pumping, primary screen, pHLuorin cytosolic pH fluorescence. 0.37% of 350,000 active. S. cerevisiae. response, % at 10 µM. AID 504577, 2011; in the data active means response mostly above about 7.3%, no sharp cut-off; inactive means mostly below about 5.4%; further: actives read high
# Exocytosis inh: LAMP-1 surface exposure blockers, TALL-104 cells – cell-based, flow cytometry, MLPCN library, primary screen. inhibition, % at 10 µM. AID 651702, 2012. 0.66% of 360,000 active. TALL-104 LAMP-1 surface exposure; cells stimulated with thapsigargin and PMA;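 active means inhibition above about 55%, limit read from the data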
# MOR ag counter: OPRM1 agonists via beta-arrestin recruitment, confirmation, counter-screen for mouse HTR2A agonist project, cell-based, luminescence, single concentration. shares compounds with HTR2A ag. U2OS OPRM1 beta-arrestin PathHunter; DMSO 0%, DAMGO 9.3 µM 100%. activation, % at 9.3 µM. 5.3% of 2,300 active. AID 624380, 2012;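 active means mean activation above the mean of DMSO-only wells plus 3 SD, cut at about 0.5% in these data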
# m5-HT2A ag conf: mouse HTR2A agonists, beta-arrestin recruitment, confirmation, cell-based, luminescence, CHO-K1 PathHunter, triplicate; 19% of 2,300 active; AID 624381, 2012; DMSO 0%, 30 µM serotonin 100%; shares compounds with HTR2A ag; activation, % at 7.6 µM;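 active means mean activation across triplicates above the hit threshold derived in the original primary screen, cut at about 15% in these data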
# The depositor's hits bear a star; u = inconclusive; x = no result shown.
SMILES,GASC-1 inh,MEX-5 binding,VLA-4 inh,HTR2A ag,V-ATPase pH,Exocytosis inh,MOR ag counter,m5-HT2A ag conf
Cc1nc2c(nnn2Cc2c(Cl)cccc2Cl)c(=O)[nH]1,-37.8,-1.0,15.4,18.6*,5.1,-0.5,-0.1,4.5
Cc1cccc(C)c1OCC(O)CN1CCN(c2ccccc2)CC1 (stereo not given),-47.7,1.7,6.2,14.9*,2.7,-3.8,-0.3,60.6*
O=C(COc1ccccc1C(=O)O)Nc1cccc2ccccc12,3.8,x,6.2,15.8*,0.2,-0.3,-0.4,-2.5
O=c1[nH]ccc2c(O)cccc12,0.5,-0.1,-9.4,16.2*,-0.9,-4.2,0.7*,3.8
O=C(NCCCN1CCN(c2ccccc2F)CC1)C1CC(=O)N(C2CCCC2)C1 (stereo not given),1.3,2.0,-5.3,16.6*,0.7,-2.5,-0.5,38.8*
CCOC(=O)N1CCC(N2C(=O)c3ccccc3C2Nc2cccnc2)CC1 (stereo not given),16.8,0.8,0.0,19.2*,6.6,8.7,-0.5,-1.4
Cc1ccc(F)cc1-c1nc(NCC2CC2)nc2ccsc12,x,x,x,15.9*,x,-3.4,-0.2,0.5
C/C(CC(=O)Nc1ccc(N(C)C)cc1)=N\NC(=O)c1ccccc1Cl,x,x,x,15.7*,2.5,4.7,0.9*,2.7
O=C(OCC#CCSc1nnc(-c2cccc3ccccc23)o1)c1ccc2ccccc2c1,x,x,10.2,-0.6,2.3,-4.1,x,x
CSCCC(NS(=O)(=O)c1cccc(C(F)(F)F)c1)C(=O)N(C)CCOc1ccc(Cl)cc1 (stereo not given),-1.0,-1.7,0.2,-4.7,1.2,13.6,x,x
CCN(CC(=O)Nc1ccc2c(c1)OCCO2)C(=O)c1cccc(OCC(C)C)c1,-6.2,0.0,6.9,5.5,8.8,16.9,x,x
COc1ccc(-c2cc(NC(C)=O)c3ncc(-c4ccc(OC)c(OC)c4)n3c2)c(OC)c1,x,x,x,1.2,x,-5.8,x,x
Cc1ccc(-n2c([S-])c(C(=O)Nc3ccc(OC(F)F)cc3)[n+]3ccc(C(=O)NCCO)cc23)cc1C,0.5,-3.0,-14.1,-0.7,-2.9,23.6,x,x
Cc1csc(NC(=O)c2ccccc2)n1,6.1,-7.1,10.5,2.3,0.8,-4.4,x,x
COc1ccc(NC(=O)C2CCN(S(=O)(=O)c3cccc4cccnc34)CC2)cc1OC,0.6,5.5,-17.6,16.9*,2.7,8.3,-0.3,-3.2
Cc1ccc(S(=O)(=O)N2CCCC(C(=O)NCCc3ccc(S(N)(=O)=O)cc3)C2)cc1 (stereo not given),39.2,-3.8,-7.9,4.6,-2.8,-10.7,x,x
O=C(c1cccs1)N1CCN(Cc2ccccc2)CC1,12.5,-1.2,0.0,27.8*,1.7,2.1,-0.4,93.0*
CCOC(=O)c1nc2ccccc2nc1C,2.4,0.5,7.8,-1.4,2.7,0.7,x,x
COc1cc2c(c(OC)c1OC)-c1ccc(N(C)CC(OC)OC)c(=O)cc1[C@@H](NC(C)=O)CC2,11.9,2.4,-11.6,25.2*,-0.5,-0.8,-0.6,-3.8
Cc1cc(CNC(=O)COc2ccccc2)c2ccccc2n1,-1.5,-2.1,x,15.9*,1.2,-2.0,-0.1,-4.3
CCOC(=O)C1(CCOc2ccccc2)CCN(Cc2ccc(C(=O)OC)cc2)CC1,-4.1,4.7,0.8,-6.2,-4.4,44.5,x,x
CC(C)(CC(=O)O)CC(=O)Nc1ccc2c(c1)ncn2CCc1ccccc1,5.4,-1.3,5.2,-3.1,1.4,-0.9,x,x
OC(COc1ccc2cc(Br)ccc2c1)CN1CCN(c2ccccn2)CC1 (stereo not given),-25.7,-0.9,-6.8,24.2*,1.3,3.3,-0.2,107.8*
COc1cc(NC(=O)CCc2nnc3ccc(N4CCCCC4)nn23)cc(OC)c1OC,8.1,1.2,-9.4,16.2*,0.7,1.2,-0.6,-4.7
COc1ccc(S(=O)(=O)N(C)CC(=O)N2CCCCCC2)cc1,-2.1,0.7,3.5,36.4*,4.7,-5.4,-0.6,4.0
SMILES,GASC-1 inh,MEX-5 binding,VLA-4 inh,HTR2A ag,V-ATPase pH,Exocytosis inh,MOR ag counter,m5-HT2A ag conf
CCN(C(=O)C1CCN(S(=O)(=O)c2cccc3nonc23)CC1)c1ccccc1,-5.8,0.6,-23.6,15.1*,-2.0,1.2,-0.6,-2.1
COc1ccc(OC)c(/C=C/C(=O)OCC(=O)NC2CCCCCCC2)c1,x,x,10.8,15.7*,1.6,6.3,-0.7,-5.8
COc1cccc(OC)c1OCCN1CCC(C(=O)NC(c2ccc3c(c2)OCO3)c2ccccn2)CC1 (stereo not given),x,x,x,-3.4,x,6.0,x,x
COc1cccc(OCC(O)CN2CCN(c3ccccn3)CC2)c1 (stereo not given),6.5,2.1,5.6,33.1*,3.9,-3.9,-0.6,83.8*
CN(Cc1cccs1)C(=O)c1ccc(Cl)c(S(=O)(=O)N2CCCCCC2)c1,7.7,x,18.0,0.1,-0.3,1.0,x,x
NC(=O)c1ccsc1NC(=O)C1CC1,3.5,1.0,-1.8,-0.1,3.1,-1.8,x,x
Cc1nc(SCC(=O)N2CCN(C(=O)c3cccs3)CC2)c2c(C)c(C)sc2n1,x,x,x,16.1*,3.0,-10.4,-0.5,1.2
COc1ccc(OC)c(CN2CCN(C(=O)c3cccs3)CC2)c1,2.5,-0.9,4.3,33.1*,-2.1,-0.4,0.8*,90.7*
Cc1cccc(OCC(=O)Nc2nnc(S(=O)(=O)N3CCC(C)CC3)s2)c1,1.2,3.3,-7.1,16.8*,2.0,-2.1,-0.6,-2.1
CCOC(=O)N1CCN(c2ncnc3c2[nH]c2ccc(OC)cc23)CC1,22.4,-0.8,17.3,11.6,-2.4,-2.6,x,x
O=S(=O)(NC1=NCCCCC1)c1ccc(Cl)cc1Cl,-6.3,x,39.3,14.4*,-5.5,16.1,-0.5,-2.1
CN1CCC(N2CCN(C3CN(Cc4ccccc4)S(=O)(=O)C3)CC2)CC1 (stereo not given),x,x,x,3.3,x,-1.2,x,x
CC(C)CC(NC(=O)C1CCC(=O)N1)C(=O)NC(CC(C)C)C(=O)N1CCCC1C(N)=O (stereo not given),u,0.3,4.5,-1.4,-0.1,1.2,x,x
